These results are taken from PMC5540273 (PLoS ONE, 2017).

Where two headings read alike, the source gives them in different places.

For test [1], the system named is AAK1. The following applies: n = 1.
Test [2] concerns ABL1-nonphosphorylated. The conditions noted are these: n = 1.
Test [3] has as its system ABL1-phosphorylated. The conditions noted are these: n = 1.
Test [4] relates to ABL2. The following applies: concentration: 1 μM, replicates: in singlicate; n = 1.
Test [5] deals with ACVR1B. The following applies: concentration: 1 μM, replicates: in singlicate; n = 1.
Test [6] deals with ACVR1. The conditions noted are these: concentration: 1 μM, replicates: in singlicate; n = 1.
In test [7] the test system is ACVR2A. The following applies: concentration: 1 μM, replicates: in singlicate; n = 1.
Test [8] relates to ACVR2B. The following applies: concentration: 1 μM, replicates: in singlicate; n = 1.
The subject of test [9] is ACVRL1. The conditions noted are these: concentration: 1 μM, replicates: in singlicate; n = 1.
Test [10] has as its system T1, ADCK3.
T1 construct: gene CABC1
The conditions noted are these: concentration: 1 μM, replicates: in singlicate; n = 1.

Where [11] appears, read: concentration: 1 μM, replicates: in singlicate.
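Further: KINOMEscan kinase panel screen.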

Consider `O=C(Nc1n[nH]c2nc(-c3ccc(O)cc3)ccc12)C1CC1` [SB-710363], for which the “%Inh” value was determined as 38% in test [1] (setting [11]); 88% in test [2] (setting [11]); 74% in [3] (setting [11]); 0% in test [4]; 0% in test [5]; 74% in [6]. The “%Inh” value turned out to be 55% in test [7], 50% in test [8], 1% in test [9] and 0% in [10].

For the compound `COc1cccc(NC(=O)NC2CCN(c3ccnc(Nc4cc(OC)c(OC)c(OC)c4)n3)C2)c1` (stereo not shown) [GSK1379763], the “%Inh” value in test [1] (setting [11]) came to 74%; in test [2] (setting [11]), 0%; in test [3] (setting [11]), 0%; in test [4], 0%; in [5], 0%; in test [6], 0%. For the same compound, the “%Inh” value in test [7] is recorded as 89%; in [8] it was 0%; in test [9], 0%; in test [10] it was 0%.

For the compound `Cc1cccc(NC(=O)Nc2ccc(Oc3ncnc4ccn(C)c34)cc2)c1`, the “%Inh” value in test [1] (setting [11]) was determined as 0%; in test [2] (setting [11]), 33%; in [3] (setting [11]), 23%; in test [4] it was 0%; in [5] it was 0%; in [6], 4%. The “%Inh” value came to 2% in test [7], 0% in [8], 0% in test [9] and 0% in [10].

For `c1ccc(-c2n[nH]cc2Nc2ccnc3ccccc23)nc1` [GW694077], the “%Inh” value in test [1] (setting [11]) is 82%; in [2] (setting [11]), 0%; in test [3] (setting [11]), 0%; in test [4], 0%; in test [5], 0%; in test [6], 30%. The “%Inh” value was determined as 0% in [7], 0% in test [8], 0% in test [9] and 3% in test [10].

As for `FC(F)(F)c1ccc(/C=C/c2cncnc2Nc2ccc3[nH]c(Cc4ccccc4)nc3c2)cc1` [GW709199], the “%Inh” value came to 15% in test [1] (setting [11]); 35% in test [2] (setting [11]); 19% in test [3] (setting [11]); 4% in test [4]; 0% in [5]; 0% in test [6]. In addition, the “%Inh” value in test [7] is recorded as 24%; in [8], 37%; in test [9] it was 0%; in test [10], 18%.

For the compound `Cc1ccc(C)c(NC(=O)NC2CCN(c3ccnc(Nc4ccc(F)cc4)n3)C2)c1` (stereo not shown) [GSK1379720], the “%Inh” value came to 6% in [1] (setting [11]); 0% in test [2] (setting [11]); 0% in test [3] (setting [11]); 7% in [4]; 0% in [5]; 14% in test [6]. Moreover, the “%Inh” value in [7], in [8], in [9] and in [10] was 0% throughout.

As to `COc1cccc(C(=O)Nc2cccc(Oc3ccc4nc(NC(=O)C5CC5)cn4n3)c2)c1`, the “%Inh” value in [1] (setting [11]) is recorded as 27%; in test [2] (setting [11]) it was 100%; in test [3] (setting [11]) it was 99.7%; in test [4], 96.3%; in test [5] it was 0%; in [6], 0%. The “%Inh” value stood at 1% in test [7], 18% in [8], 8% in test [9] and 10% in test [10].

Take `O=C(Nc1n[nH]c2cc(-c3ccoc3)ccc12)C1CC1` [SB-738481]: the “%Inh” value in test [1] (setting [11]) worked out at 45%; in test [2] (setting [11]), 25%; in test [3] (setting [11]), 0%; in test [4], 0%; in test [5], 0%; in test [6], 30%. For the same compound, the “%Inh” value in test [7] is listed as 19%; in [8] it was 46%; in test [9] it was 0%; in test [10], 0%.

On to `C[C@@H](Oc1cc(-n2cnc3cc(-c4ccnc(NCCS(C)(=O)=O)c4)ccc32)sc1C(N)=O)c1ccccc1Cl` [GSK907232], for which the “%Inh” value in test [1] (setting [11]) was found to be 73%; in [2] (setting [11]), 0%; in test [3] (setting [11]), 0%; in [4], 30%; in test [5], 0%; in test [6], 10%. Moreover, the “%Inh” value in test [7] amounted to 0%; in [8], 3%; in test [9], 0%; in [10], 25%.

`COc1cc2c(cc1OCCN1CCNCC1)ncc1c3ccc(C#N)cc3[nH]c21`: the “%Inh” value in test [1] (setting [11]) is 96.2%; in [2] (setting [11]), 68%; in [3] (setting [11]), 55%; in test [4] it was 8%; in [5], 0%; in [6], 0%. Moreover, the “%Inh” value in [7] turned out to be 0%; in [8], 0%; in test [9], 0%; in test [10] it was 13%.

`Oc1cc(Nc2ccnc3cc(I)ccc23)ccc1F` [GW552771]: the “%Inh” value in test [1] (setting [11]) is reported as 10%; in [2] (setting [11]) it was 99.1%; in test [3] (setting [11]), 99.6%; in test [4] it was 91.7%; in test [5] it was 54%; in test [6], 97.4%. Moreover, the “%Inh” value in test [7] was found to be 100%; in test [8] it was 93.7%; in test [9], 69%; in test [10], 19%.

For the compound `CNC(=O)c1ccccc1Nc1nc(Nc2ccc(N3CCOCC3)cc2)ncc1Cl.Cl` [GSK1576028], the “%Inh” value in test [1] (1 µM) worked out at 89%; in test [2] (1 µM) it was 98.8%; in test [3] (1 µM) it was 99.6%; in test [4], 95.6%; in test [5] it was 85%; in test [6], 95%. Also, the “%Inh” value in test [7] amounted to 18%; in [8] it was 43%; in [9] it was 42%; in test [10], 35%.

For the compound `NCCCC(NC(=O)c1cc(Br)c(-c2ccnc3[nH]ccc23)s1)c1ccccc1.O=C(O)C(F)(F)F.O=C(O)C(F)(F)F` (stereo not shown) [GSK1287544], the “%Inh” value worked out at 55% in test [1] (setting [11]); 0% in [2] (setting [11]); 0% in test [3] (setting [11]); 23% in test [4]; 0% in test [5]; 0% in test [6]. Further, the “%Inh” value in test [7] turned out to be 0%; in test [8] it was 0%; in test [9], 0%; in [10] it was 20%.

As for `Clc1ccc(-c2nn3ncccc3c2-c2ccnc(Nc3ccc4c(c3)OCCO4)n2)cc1` [GW829116], the “%Inh” value in test [1] (setting [11]) is 0%; in test [2] (setting [11]), 61%; in [3] (setting [11]), 7%; in test [4], 0%; in [5], 28%; in [6], 0%. Besides, the “%Inh” value in test [7] turned out to be 14%; in test [8] it was 54%; in test [9], 4%; in test [10] it was 16%.

As for `C[C@@H]1CC[C@@H](C(=O)Nc2ccccc2)CN1c1cc(-c2ccc3c(N)n[nH]c3c2)nc(N)n1` [GSK2286062], the “%Inh” value is 18% in test [1] (setting [11]); 0% in [2] (setting [11]); 0% in [3] (setting [11]); 2% in [4]; 0% in test [5]; 0% in test [6]. The “%Inh” value was determined as 0% in test [7], 0% in test [8], 0% in test [9] and 29% in test [10].

Consider `Nc1n[nH]c2cnc(-c3ccccc3)cc12` [SB-642124], for which the “%Inh” value in test [1] (setting [11]) came out at 37%; in test [2] (setting [11]), 0%; in [3] (setting [11]), 0%; in [4], 16%; in test [5], 0%; in test [6], 41%. In addition, the “%Inh” value is 0% in test [7], 13% in test [8], 0% in test [9] and 19% in [10].
